Values joined by “and” are separate entries in the source; they are usually repeats but may differ in a detail not shown here. Identical values can stand only once. Among all 5,500 compounds or so, about 2,000 (36%) were called active. Not shown: some 18% with an inconclusive outcome. Rule as the data show it: active = normalized growth mostly below about 0.91 (no sharp cut-off); inconclusive = no clear call, values can overlap the other calls; inactive = mostly above about 0.92. This is one part of the list.
Test: chemical genetic growth profiling, strain panel (AID 1159580);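 also: tested at 20 µM; growth read once vehicle control cultures reached saturation at 30 °C; 1 = growth at the plate median or of vehicle wells; lower values mean less growth of the strain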
Details: growth OD

Measured: normalized growth

CCCCC1(COC(=O)CCC(=O)O)C(=O)N(c2ccccc2)N(c2ccccc2)C1=O
inactive: S. cerevisiae deletion strains, locus YBR021W, strain FUR4, stronger effect = lower value 1 | S. cerevisiae deletion strains, locus YBR229C, strain ROT2, stronger effect = lower value 1 | S. cerevisiae deletion strains, locus YCL029C, strain bik1, stronger effect = lower value 1.02 | S. cerevisiae deletion strains, locus YDL035C, strain GPR1, stronger effect = lower value 1.01 | S. cerevisiae deletion strains, locus YDL074C, strain BRE1, stronger effect = lower value 0.993 | S. cerevisiae deletion strains, locus YDL101C, strain DUN1, stronger effect = lower value 1 | S. cerevisiae deletion strains, locus YDL134C, strain PPH21, stronger effect = lower value 1.01 | S. cerevisiae deletion strains, locus YDL185W, strain tfp1, stronger effect = lower value 1.01 | S. cerevisiae deletion strains, locus YDL192W, strain arf1, stronger effect = lower value 1.01 | S. cerevisiae deletion strains, locus YDR101C, strain arx1, stronger effect = lower value 1.01 | S. cerevisiae deletion strains, locus YDR150W, strain NUM1, stronger effect = lower value 0.992 | S. cerevisiae deletion strains, locus YDR162C, strain NBP2, stronger effect = lower value 0.995 | S. cerevisiae deletion strains, locus YDR318W, strain mcm21, stronger effect = lower value 1 | S. cerevisiae deletion strains, locus YDR388W, stronger effect = lower value 1.01 | S. cerevisiae deletion strains, locus YDR502C, strain sam2, stronger effect = lower value 1.01 | S. cerevisiae deletion strains, locus YEL061C, strain CIN8, stronger effect = lower value 1 | S. cerevisiae deletion strains, locus YER110C, stronger effect = lower value 1.02 | S. cerevisiae deletion strains, locus YER155C, strain BEM2, stronger effect = lower value 1 | S. cerevisiae deletion strains, locus YER167W, strain BCK2, stronger effect = lower value 1 | S. cerevisiae deletion strains, locus YGL078C, strain dbp3, stronger effect = lower value 0.996 | S. cerevisiae deletion strains, locus YGL086W, strain mad1, stronger effect = lower value 1 | S. cerevisiae deletion strains, locus YGL248W, strain PDE1, stronger effect = lower value 1.01 | S. cerevisiae deletion strains, locus YGR135W, strain pre9, stronger effect = lower value 1.02 | S. cerevisiae deletion strains, locus YGR252W, strain gcn5, stronger effect = lower value 1.06 | S. cerevisiae deletion strains, locus YHR030C, strain SLT2, stronger effect = lower value 1 and 1.05 | S. cerevisiae deletion strains, locus YHR079C, strain IRE1 (second series), stronger effect = lower value 1.01 | S. cerevisiae deletion strains, locus YHR079C, strain IRE1, stronger effect = lower value 1.04 | S. cerevisiae deletion strains, locus YHR094C, strain hxt1, stronger effect = lower value 1.01 | S. cerevisiae deletion strains, locus YHR129C, strain ARP1, stronger effect = lower value 1 | S. cerevisiae deletion strains, locus YHR200W, strain rpn10, stronger effect = lower value 1.01 | S. cerevisiae deletion strains, locus YIL066C, strain RNR3, stronger effect = lower value 1.01 | S. cerevisiae deletion strains, locus YIL073C, strain SPO22, stronger effect = lower value 1.09 | S. cerevisiae deletion strains, locus YIL125W, strain kgd1, stronger effect = lower value 0.991 | S. cerevisiae deletion strains, locus YIR030C, strain dcg1, stronger effect = lower value 1.01 | S. cerevisiae deletion strains, locus YJL095W, strain BCK1, stronger effect = lower value 1.01 and 1.05 | S. cerevisiae deletion strains, locus YJL134W, strain LCB3, stronger effect = lower value 0.996 | S. cerevisiae deletion strains, locus YJL168C, strain set2, stronger effect = lower value 1 | S. cerevisiae deletion strains, locus YJL187C, strain SWE1 (second series), stronger effect = lower value 1.01 | S. cerevisiae deletion strains, locus YJR043C, strain POL32, stronger effect = lower value 0.989 | S. cerevisiae deletion strains, locus YJR066W, strain TOR1, stronger effect = lower value 0.967 | S. cerevisiae deletion strains, locus YJR075W, strain HOC1, stronger effect = lower value 1.01 | S. cerevisiae deletion strains, locus YKL009W, strain mrt4, stronger effect = lower value 1.03 | S. cerevisiae deletion strains, locus YKL068W, stronger effect = lower value 1 | S. cerevisiae deletion strains, locus YKL085W, strain MDH1 (second series), stronger effect = lower value 0.972 | S. cerevisiae deletion strains, locus YKL085W, strain MDH1, stronger effect = lower value 0.972 | S. cerevisiae deletion strains, locus YKL190W, strain CNB1, stronger effect = lower value 0.993 | S. cerevisiae deletion strains, locus YKR001C, strain vps1, stronger effect = lower value 1.01 | S. cerevisiae deletion strains, locus YLR039C, strain RIC1, stronger effect = lower value 0.912 | S. cerevisiae deletion strains, locus YLR058C, strain SHM2, stronger effect = lower value 1 | S. cerevisiae deletion strains, locus YLR102C, strain apc9, stronger effect = lower value 1 | S. cerevisiae deletion strains, locus YLR113W, strain HOG1, stronger effect = lower value 0.952 | S. cerevisiae deletion strains, locus YLR262C, strain YPT6, stronger effect = lower value 0.913 | S. cerevisiae deletion strains, locus YLR268W, strain sec22, stronger effect = lower value 1.02 | S. cerevisiae deletion strains, locus YLR330W, strain CHS5, stronger effect = lower value 0.993 | S. cerevisiae deletion strains, locus YLR342W, strain FKS1 (second series), stronger effect = lower value 0.993 | S. cerevisiae deletion strains, locus YLR371W, strain rom2, stronger effect = lower value 1.01 | S. cerevisiae deletion strains, locus YLR418C, strain cdc73, stronger effect = lower value 1.03 | S. cerevisiae deletion strains, locus YML016C, strain PPZ1, stronger effect = lower value 1 | S. cerevisiae deletion strains, locus YML032C, strain rad52, stronger effect = lower value 1 | S. cerevisiae deletion strains, locus YML124C, strain tub3, stronger effect = lower value 1.01 | S. cerevisiae deletion strains, locus YMR078C, strain ctf18, stronger effect = lower value 1 | S. cerevisiae deletion strains, locus YMR223W, strain ubp8, stronger effect = lower value 1.01 | S. cerevisiae deletion strains, locus YMR263W, strain SAP30, stronger effect = lower value 0.998 | S. cerevisiae deletion strains, locus YMR307W, strain GAS1, stronger effect = lower value 1.05 | S. cerevisiae deletion strains, locus YNL067W, strain RPL9B, stronger effect = lower value 0.998 | S. cerevisiae deletion strains, locus YNL128W, strain TEP1, stronger effect = lower value 1.02 | S. cerevisiae deletion strains, locus YNL183C, strain NPR1, stronger effect = lower value 0.945 | S. cerevisiae deletion strains, locus YNL233W, strain BNI4, stronger effect = lower value 1 | S. cerevisiae deletion strains, locus YNL250W, strain rad50, stronger effect = lower value 1 | S. cerevisiae deletion strains, locus YNL271C, strain bni1, stronger effect = lower value 1.01 | S. cerevisiae deletion strains, locus YNL298W, strain CLA4, stronger effect = lower value 1.01 | S. cerevisiae deletion strains, locus YNL307C, strain MCK1, stronger effect = lower value 1.02 | S. cerevisiae deletion strains, locus YNL322C, strain KRE1, stronger effect = lower value 0.997 | S. cerevisiae deletion strains, locus YNR052C, strain pop2, stronger effect = lower value 1.01 | S. cerevisiae deletion strains, locus YOL006C, strain TOP1, stronger effect = lower value 0.991 | S. cerevisiae deletion strains, locus YOL012C, strain htz1 1.51 | S. cerevisiae deletion strains, locus YOL147C, strain pex11, stronger effect = lower value 1.01 | S. cerevisiae deletion strains, locus YOR061W, strain CKA2, stronger effect = lower value 1 | S. cerevisiae deletion strains, locus YOR069W, strain VPS5, stronger effect = lower value 1 | S. cerevisiae deletion strains, locus YOR136W, strain idh2, stronger effect = lower value 1.02 | S. cerevisiae deletion strains, locus YOR144C, strain elg1, stronger effect = lower value 1.01 | S. cerevisiae deletion strains, locus YOR184W, strain ser1, stronger effect = lower value 1.02 | S. cerevisiae deletion strains, locus YOR231W, strain MKK1, stronger effect = lower value 1.02 | S. cerevisiae deletion strains, locus YOR316C, strain cot1, stronger effect = lower value 1.02 | S. cerevisiae deletion strains, locus YPL055C, strain LGE1, stronger effect = lower value 0.989 | S. cerevisiae deletion strains, locus YPL256C, strain CLN2, stronger effect = lower value 1.02 | S. cerevisiae deletion strains, locus YPR119W, strain clb2, stronger effect = lower value 1.01 | S. cerevisiae deletion strains, locus YPR141C, strain kar3, stronger effect = lower value 1 | S. cerevisiae deletion strains, locus YPR163C, strain tif3, stronger effect = lower value 1.02 | S. cerevisiae deletion strains, locus YPR167C, strain met16, stronger effect = lower value 1.01 | S. cerevisiae deletion strains, strain wtn01, stronger effect = lower value 1.02 | S. cerevisiae strains, strain wild type, stronger effect = lower value 0.995

Source: PubChem BioAssay AID1159580 (chemical genetic matrix, 2015)
